According to PubChem BioAssay (NCI):
The panel holds about 83,000 compounds, 20% with a hit somewhere; the sample as a whole holds those more often.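 Testing used 96-well plates and a 48-hour single-concentration exposure. Example: -40 means 40% of the starting cells died.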 A number with no mark means an inactive call. Activity calls are given as the source filed them. How the source made its calls: active means growth percent below 10; inactive means the rest.

What was measured:
Assay in all cases: NCI-60 one-dose screen, 48 h (100 = growth as untreated, 0 = no growth, -100 = all killed)
Settings in all cases: 10 µM unless noted
NCI-H23 lung = tested on: NCI-H23 lung
NCI-H226 lung = tested on: NCI-H226 lung
NCI-H322M lung = tested on: NCI-H322M lung
HOP-62 NSCLC = tested on: HOP-62 NSCLC
NCI-H460 lung = tested on: NCI-H460 lung
HOP-92 NSCLC = tested on: HOP-92 NSCLC
A549/ATCC NSCLC = tested on: A549/ATCC NSCLC
786-0 renal = tested on: 786-0 renal
COLO 205 colon = tested on: COLO 205 colon
NCI-H522 lung = tested on: NCI-H522 lung

| Structure (SMILES) | growth (NCI-H23 lung) | growth (NCI-H226 lung) | growth (NCI-H322M lung) | growth (HOP-62 NSCLC) | growth (NCI-H460 lung) | growth (HOP-92 NSCLC) | growth (A549/ATCC NSCLC) | growth (786-0 renal) | growth (COLO 205 colon) | growth (NCI-H522 lung) |
| --- | --- | --- | --- | --- | --- | --- | --- | --- | --- | --- |
| N#Cc1c(-c2cccnc2)cc(-c2ccc3ccccc3c2)[nH]c1=O | 77% | 81.9% | 90.1% | 91.8% | 83.7% | 78.5% | 85.1% | 11.9% | 115% |  |
| Cc1cc2nc3c4ccccc4n(CCCN(C)C)c3nc2cc1C | -53.4% (active) | 4.65% (active) | -22.6% (active) | -0.831% (active) | -25.7% (active) |  | 6.71% (active) | 3.7% (active) | -86.3% (active) | -58.7% (active) |
| CC(=O)/C=C/c1cccc2c1C(=O)NC(C)(c1cc3cc(Br)ccc3oc1=O)N2 (stereo unspecified) | 17.9% | 34.3% | 52.5% | 50% | 51.9% |  | 55.1% | 33.2% | 79.6% | 26.8% |
| Cn1cc(-c2cc3nc(-c4cn(C)c5ncc(Br)cc45)cc(N)n3n2)c2cc(Cl)ccc21 | -77% (active) | -40.8% (active) | -73.1% (active) | -78.1% (active) | -69.9% (active) |  | -75.2% (active) | -65.3% (active) | -77.6% (active) | -79.8% (active) |
| Cc1cccc(-c2nc(Nc3cccc(S(N)(=O)=O)c3)c3ccccc3n2)c1 | 39.6% | 54.3% | 52.2% | 80.2% | 37.6% |  | 35.7% | 5.75% (active) | 51.9% | 4.87% (active) |
| N/C(=N\c1nc2ccccc2s1)NC(=O)Nc1ccccc1Br | -24.4% (active) | 8.79% (active) | 14.6% | -19.3% (active) | -26.1% (active) |  | -26.2% (active) | -24.9% (active) | -72.6% (active) | -61.3% (active) |
| Cn1cc(NC(=O)c2cc(NC(=O)c3ccc(C#Cc4ccccc4)cc3)cn2C)cc1C(=O)NCCCN1CCOCC1 | 58.9% | 69.7% | 81% | 85.4% | -15.3% (active) | -11.5% (active) | 33.3% | -4.75% (active) | -78.7% (active) |  |
| N#Cc1c(-c2ccc(Br)cc2)nc2n[nH]c(-c3ccc(Br)cc3)c2c1-c1ccc(C(F)(F)F)cc1 | 15% | 21.7% | 43.1% | 40.3% | 3.96% (active) |  | 27.4% | 27.6% | -70.5% (active) | 10.1% |
| CCCSc1nc(Nc2ccc(S(N)(=O)=O)cc2)c(C#N)c(-c2ccc(Cl)cc2)n1 | 31.4% | -2.08% (active) | 21.9% | -2.6% (active) | 28.6% |  | 16.3% | -69.7% (active) | 46.8% | 16.6% |
| COc1ccc(NC(=O)Cn2c3c(sc2=O)[C@H]2[C@@H](O)[C@@H](O)[C@H](O)[C@@H]2CS3)cc1 | 104% | 96.3% | 101% | 99.5% | 108% |  | 100% | 104% | 117% | 94.2% |
| COc1cccc(-c2c(C#N)c(-c3ccc(Cl)cc3)nc3n[nH]c(-c4ccc(Cl)cc4)c23)c1 | 64.5% | 47.8% | 82.8% | 53.8% | 34.3% |  | 41.9% | 46.1% | 3.25% (active) | 43.8% |
| N/C(=N\c1nc2ccccc2s1)NC(=O)Nc1c(Cl)cccc1Cl | 31.9% | 67.2% | 68.2% | 58.7% | 17.8% |  | 38.8% | 52.5% | 46.2% | -19.3% (active) |
| N=C1N=C(SCc2nc3ccccc3[nH]2)NC(=O)/C1=C/c1ccc(Cl)cc1 | 98.8% | 95.1% | 103% | 102% | 102% |  | 109% | 118% | 110% | 92.7% |
| CNS(=O)(=O)c1ccc(Nc2ccc(C(F)(F)F)cc2)c(-c2cn(C)cn2)c1 | 72.9% | 48.8% | 59.1% | 95.3% | 33.7% |  | 37.1% | 61.2% | 53.1% | 36.5% |
